In all, about 9,900 sequences were measured (“r (bound/input frequency ratio)”: median about 0.7, highest 2% from about 6.5 on). The sample as a whole holds a higher share of the highest values than the screen did.
B1: ENSMUSG00000028439.106|Fam219a|156:160 (ssRNA)
RNA: GGGAGUUCUACAGUCCGACGAUCGCUUCGAUAUCCGCAUGCUACCCUCAUCUCCAGAUGGGAAGCCUGGCAGCGCUGUCCAAAGGGAUACUGUCUCUCCAUUAGAUAACUCCUUCCACUGUCUCCCUCCCCCGCUUUCUUACUUUCUGAGGGUUGGGAAGGUAAGAUGGGCCUUAGAGAGAAGCCAGGUUUGGGGAUGCAUACACCUGUUCUCACCGGUCUCUAACCAGUGCAUCUGUCUCUCUGCCUCAUCCCCACACCGCCCUGCCACCCCCAGUCUUCUGUCUAUUGGUUCCAGGCUGGACUCUUGCGGUCGCACUAGUGUGGAAUUCUCGGGUGUCAAGG
B2: ENSMUSG00000061578.55|Ksr2 (ssRNA)
RNA: GGGAGUUCUACAGUCCGACGAUCGCUUCGAUAUCCGCAUGCUACACGCUGGACCAGUGUGUGCGCAUGUGUCUACACAUGGACAGGGCCAACUGCUAUCCUUCUGCCUGGACGAGCCAGCUGUGGAGUGUCCCAGCUGUGCUAUCCUGGAACACAGAACCAGGAUGGAACCAGAAACAAUACACCUGCUCCGUUGUCAAGGCUUCUAGGCCAAGGUCAGGGUAGGGAGGUGGGGUGGGUUAAACUUGCAAACAUCUGAUUUUAGAGGUCCCAUUCCAAGAUGGAAGUCACCGGUUGCCGCUGACUCUUGCGGUCGCACUAGUGUGGAAUUCUCGGGUGUCAAGG
B3: ENSMUSG00000031028.274|Tub (ssRNA)
RNA: GGGAGUUCUACAGUCCGACGAUCGCUUCGAUAUCCGCAUGCUAAAAAAGUAGAGUCAUGUAGAGUCAUGCUUUGAAUAUGUGGGUCAUGCUUUAGAUAUGAAGAGGCUAUGCAGGUAAGGAGGCUGGAUUGAUGUAAAUGGAAGUAGUACUUUAAGAAAGCUCUAGAUUUCCCAGGUUGGACACUCGACGAAAGGCACACCUGCUGCAGCAGGUUCUGACACACCUGAGCCAUACAUUGCCAUCAGAGAACCCUCAGCGAGGUAGCCUUUGUUUACAGUCUAGUUUCUAGAGGGCAGUAGGACCUCUUGCGGUCGCACUAGUGUGGAAUUCUCGGGUGUCAAGG
B4: ENSMUSG00000031028.129|Tub|126:130;202:207 (ssRNA)
RNA: GGGAGUUCUACAGUCCGACGAUCGCUUCGAUAUCCGCAUGCUACCAAAUAUCUGAGUGGAUGGGGAUGAUAGGAGUCAUCCAGUAGACUCCCUACAUCAGGGCUCUCAGCAGCCCCAGCACAACACCUAUGACACACACACAGGAUCUAGGUCACCAUUCAAGUAAUGCAUACCUUCAGGAAGAAUGUCCUCUCUGGGAAGACUCAGCUCCCAUUAUUGCCAGCAUGCCAUGAUCAGUGAGGGCACACACCCAUGCUUAGGGGGAUGGCGCAGGGUGAGGGGAGCAGAGGAUAUUUUAGGGCCCUCUUGCGGUCGCACUAGUGUGGAAUUCUCGGGUGUCAAGG
B5: ENSMUSG00000004113.208|Cacna1b|46:50;236:240 (ssRNA)
RNA: GGGAGUUCUACAGUCCGACGAUCGCUUCGAUAUCCGCAUGCUACAUCGGGUGGAUUGGGUGGGAGCUGCUCAGAGCAGCACGGGGGCUACACACUUAGGGACAUUGACAGUGUCCAUCAGCAUGUCAGAGAAGCAGCUGUAGUGCCCGUGUUUCUCCCUGAGUCAUGGGUUCUGAAGAAGCCAGAGCGGCACAAUGCGUGCUUGCAUGAGGCACUUUCAGCCUUUUUAAAUCUGACUCUCAGGGAUGGGAUGCCUGCCAAGUAGGGUGUAAUCUCUGUACACAUUUUAAAACAACAACAACAACUCUUGCGGUCGCACUAGUGUGGAAUUCUCGGGUGUCAAGG
B6: ENSMUSG00000022095.101|Fam160b2 (ssRNA)
RNA: GGGAGUUCUACAGUCCGACGAUCGCUUCGAUAUCCGCAUGCUAUGCUCUACCCUCCUGGAGGCUGUUGCAAAAUUCCCAACUGCCUCCUGGCAGAGGCCCAAAGUAUGCUCUGCGCCCAGGCGGGGGCAGCUGCUAACAAGAGCCCUGGCGCAGCUGCAGCCAGGGCAGGCGAGAGCCUUGGAGCUGGGUGCCAGGCUCCAGCUCCAGCUCCAGCUGGUUCCUCUCUGGCGCCUUCUGAACCCGUCUCAGCAAGUCCGAAACACCUGGGCAGAGAGGUCAUUGACCAGGGAUGGGGGCCCUUGCUCUUGCGGUCGCACUAGUGUGGAAUUCUCGGGUGUCAAGG
B7: ENSMUSG00000028439.159|Fam219a (ssRNA)
RNA: GGGAGUUCUACAGUCCGACGAUCGCUUCGAUAUCCGCAUGCUACAGGAGCCAGGCUUCCAGAAAGGCUCUUCAAGAGCAAGCUUAAGGAAAUACAGUGAGCCAAGUGGCUGUAUGAUAUGGUAUGGUAUGGUAUGGUAUGGUAUGGUAUGGUAUGCACAUGUGUGUGCAUGUGUGUGUGCCUGUGUGUGUGCGUGUGCGUGUGUGUAUGUGUGUGCGUGUGUGUGUGUGUGUGUUGUACCCGAGUGUGUGUUGAGCCUAUCUGUCCAGGGAACCAGAUUGGUGUCCGAGAUGAGGAAAUGGCUCUCUUGCGGUCGCACUAGUGUGGAAUUCUCGGGUGUCAAGG
B8: ENSMUSG00000028439.162|Fam219a (ssRNA)
RNA: GGGAGUUCUACAGUCCGACGAUCGCUUCGAUAUCCGCAUGCUAAAAGGCUCUUCAAGAGCAAGCUUAAGGAAAUACAGUGAGCCAAGUGGCUGUAUGAUAUGGUAUGGUAUGGUAUGGUAUGGUAUGGUAUGGUAUGCACAUGUGUGUGCAUGUGUGUGUGCCUGUGUGUGUGCGUGUGCGUGUGUGUAUGUGUGUGCGUGUGUGUGUGUGUGUGUUGUACCCGAGUGUGUGUUGAGCCUAUCUGUCCAGGGAACCAGAUUGGUGUCCGAGAUGAGGAAAUGGCUGUGGCCUGGGAAAUCAGUCUCUUGCGGUCGCACUAGUGUGGAAUUCUCGGGUGUCAAGG
B9: ENSMUSG00000028439.161|Fam219a (ssRNA)
RNA: GGGAGUUCUACAGUCCGACGAUCGCUUCGAUAUCCGCAUGCUAUUCCAGAAAGGCUCUUCAAGAGCAAGCUUAAGGAAAUACAGUGAGCCAAGUGGCUGUAUGAUAUGGUAUGGUAUGGUAUGGUAUGGUAUGGUAUGGUAUGCACAUGUGUGUGCAUGUGUGUGUGCCUGUGUGUGUGCGUGUGCGUGUGUGUAUGUGUGUGCGUGUGUGUGUGUGUGUGUUGUACCCGAGUGUGUGUUGAGCCUAUCUGUCCAGGGAACCAGAUUGGUGUCCGAGAUGAGGAAAUGGCUGUGGCCUGGGAACUCUUGCGGUCGCACUAGUGUGGAAUUCUCGGGUGUCAAGG
B10: ENSMUSG00000028439.158|Fam219a (ssRNA)
RNA: GGGAGUUCUACAGUCCGACGAUCGCUUCGAUAUCCGCAUGCUAAAAGUCCAGGAGCCAGGCUUCCAGAAAGGCUCUUCAAGAGCAAGCUUAAGGAAAUACAGUGAGCCAAGUGGCUGUAUGAUAUGGUAUGGUAUGGUAUGGUAUGGUAUGGUAUGGUAUGCACAUGUGUGUGCAUGUGUGUGUGCCUGUGUGUGUGCGUGUGCGUGUGUGUAUGUGUGUGCGUGUGUGUGUGUGUGUGUUGUACCCGAGUGUGUGUUGAGCCUAUCUGUCCAGGGAACCAGAUUGGUGUCCGAGAUGAGGAACUCUUGCGGUCGCACUAGUGUGGAAUUCUCGGGUGUCAAGG
B11: ENSMUSG00000028439.160|Fam219a (ssRNA)
RNA: GGGAGUUCUACAGUCCGACGAUCGCUUCGAUAUCCGCAUGCUACCAGGCUUCCAGAAAGGCUCUUCAAGAGCAAGCUUAAGGAAAUACAGUGAGCCAAGUGGCUGUAUGAUAUGGUAUGGUAUGGUAUGGUAUGGUAUGGUAUGGUAUGCACAUGUGUGUGCAUGUGUGUGUGCCUGUGUGUGUGCGUGUGCGUGUGUGUAUGUGUGUGCGUGUGUGUGUGUGUGUGUUGUACCCGAGUGUGUGUUGAGCCUAUCUGUCCAGGGAACCAGAUUGGUGUCCGAGAUGAGGAAAUGGCUGUGGCCCUCUUGCGGUCGCACUAGUGUGGAAUUCUCGGGUGUCAAGG

The binders below were run against TDP-43 (Homo sapiens, UniProt Q13148 1-414) (assay: RNA Bind-n-Seq with designed 260-mer pool; 25 mM Tris-HCl, 150 mM KCl, 3 mM MgCl2, BSA (printed 500 mg/mL), 20 units/mL SUPERase IN; pH not stated; 500 nM RNA pool, 1 h, 4 C; TDP-43 5, 50, 500 nM; high values mean tight binding). Conditions: protein: recombinant; tags: SBP (GST cleaved off with PreScission; pGEX-GST-SBP).
Outline: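 In 25 mM Tris-HCl, 150 mM KCl, 3 mM MgCl2, BSA and SUPERase IN, 500 nM of an in vitro-transcribed 260-nt 3′ UTR oligo pool was incubated for 1 h at 4 °C with SBP-tagged TDP-43 (5, 50 or 500 nM) captured on streptavidin beads. RNA remaining after washes was biotin-eluted, reverse transcribed, PCR-amplified and sequenced. Binding, R, is the bound-sample abundance of each oligo, normalized to mapped reads, divided by its abundance in input. Each duplicate used a separate, independent protein batch.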

Chain of TDP-43 (Q13148 whole entry): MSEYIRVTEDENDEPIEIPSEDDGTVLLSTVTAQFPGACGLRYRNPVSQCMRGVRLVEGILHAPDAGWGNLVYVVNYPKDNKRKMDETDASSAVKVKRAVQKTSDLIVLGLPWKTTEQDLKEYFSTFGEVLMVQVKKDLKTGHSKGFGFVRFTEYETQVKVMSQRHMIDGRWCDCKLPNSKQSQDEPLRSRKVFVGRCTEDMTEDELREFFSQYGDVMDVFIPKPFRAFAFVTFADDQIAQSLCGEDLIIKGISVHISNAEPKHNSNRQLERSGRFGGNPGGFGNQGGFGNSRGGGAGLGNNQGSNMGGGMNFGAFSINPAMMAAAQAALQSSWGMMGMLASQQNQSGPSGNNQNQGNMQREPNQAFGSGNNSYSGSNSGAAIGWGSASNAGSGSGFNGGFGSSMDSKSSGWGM

| Binder | binding signal |
| --- | --- |
| B1 | 0.353 R (bound/input frequency ratio) |
| B2 | 0.378 R (bound/input frequency ratio) |
| B3 | 0.687 R (bound/input frequency ratio) |
| B4 | 0.668 R (bound/input frequency ratio) |
| B5 | 0.881 R (bound/input frequency ratio) |
| B6 | 0.743 R (bound/input frequency ratio) |
| B7 | 7.39 R (bound/input frequency ratio) |
| B8 | 8.11 R (bound/input frequency ratio) |
| B9 | 8.09 R (bound/input frequency ratio) |
| B10 | 6.13 R (bound/input frequency ratio) |
| B11 | 6.51 R (bound/input frequency ratio) |

From publication PMC12864922, “TDP-43 directly inhibits mRNA accumulation in neurites through modulation of mRNA stability”
